Reference: PubChem BioAssay

Assay: optical density shifts of acrAB sulA E. coli – strain DRC41, OD650, 48 h, E. coli filamentation inducer project, primary screen (AID 1152);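 further: E. coli MC1000 strain DRC41 lacking acrAB efflux pump and sulA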
Settings: higher = more signal, called active from +8 up or from −8 down

z-score, inactive:
COCCCNC(=O)[C@@]1(Sc2ccc(C)cc2)CC(=O)N(Cc2ccccc2)[C@@H]1c1ccc(CO)cc1I 0.613, COC(=O)[C@H](C)NC(=O)CCC1CC(OC(=O)NCCc2ccc(F)cc2)CC2(CCCC(COC(=O)NCC(c3ccccc3)c3ccccc3)O2)O1 (stereo partly specified) 0.523, COc1ccccc1CN1C(=O)c2ccccc2[C@@H](C(=O)NCC(F)(F)F)[C@@H]1c1ccc(CO)cc1 1.22, Cc1cc2c(c(=O)o1)[C@H](O)[C@H]1O[C@H]1C2=O -0.743, CCN(CC)c1ccc(N2CC=CC34O[C@@H]5/C=C\CCC(C)OC(=O)C5[C@H]3C(=O)N(CCCO)[C@@H]4C2=O)cc1 (stereo partly specified) -0.074, O=C1O[C@@H](c2ccccc2)[C@@H](c2ccccc2)N2[C@@H](c3ccccc3OCCO)[C@]3(C(=O)Nc4ccc(C#CCCO)cc43)[C@@H](C(=O)O)[C@H]12 0.0825, COc1ccc([Si](C)(C)[C@@H]2[C@@H](CC(=O)N3CCC[C@H]3CO)O[C@]3(C(=O)N(Cc4cccc(N5CCC5=O)c4)c4ccccc43)[C@H]2C)cc1 0.313, CC(C)(C)N1CC=CC23O[C@@H]4C=CCCOC(=O)C4[C@H]2C(=O)N(CCCCCO)[C@@H]3C1=O (stereo partly specified) 0.499, COc1cccc([C@@H]2Oc3ccc(Br)cc3C(=O)[C@H]2O)c1 0.91, CO[C@H]1COC(=O)[C@@H]2CCCN2C(=O)CC=C[C@@H](C)[C@H](OC)COC(=O)CC=C[C@@H]1C 0.604, CC(CCN1CCc2nc(-c3ccccc3)c(-c3ccccc3)cc2C1)=NO[C@H](C)c1cn([C@@H]2COC[C@H]2O)nn1 0.548, COC(=O)[C@H]1COC(c2ccc(OCCCO)cc2)=N1 -0.13, O=C1[C@H]2[C@H]3[C@H](O)[C@H](O)CC(=NOC[C@@H](O)COCc4ccco4)[C@H]3CC[C@H]2C(=O)N1Cc1ccc2c(c1)OCO2 0.198, CC[C@@H](c1ccccc1)n1c(=O)n2n(c1=O)[C@H]1[C@H](O)[C@@H]3O[C@@H]3C(=NOCC=C(C)CCC=C(C)C)[C@H]1CC2 -1.15, C[C@@H](c1ccccc1)N1C(=O)[C@H]2[C@H]3[C@H](O)[C@H](O)CC(=NOC[C@@H](O)COCc4ccco4)[C@@H]3CC[C@H]2C1=O -0.224, CO[C@H]1O[C@H](CO)[C@@H](OC(=O)Nc2ccc3c(c2)OCO3)[C@H](OC(=O)Nc2ccccc2-c2ccccc2)[C@@H]1OC(=O)Nc1ccccc1-c1ccccc1 0.181, NCCCCCNC(=O)[C@@H]1C[C@@H]2C(=O)N3CCC[C@H]3C(=O)N2[C@@H]1c1cccc(OCCO)c1 -0.221, C[C@@H]1C=CCC(=O)OC[C@H](C)C(=O)N2CCC[C@H]2C(=O)OC1 0.665, CCCC=C(CCC)[C@@H](NC(=O)c1ccc(-c2ccccc2)cc1)c1ccc(C(=O)OC)cc1 -1.23, CCOC(=O)[C@H](Cc1ccccc1)NC(=O)CCC1CC(OC(=O)NCc2ccc3c(c2)OCO3)CC2(CCCC(COC(=O)NCC3CCCCC3)O2)O1 (stereo partly specified) -0.251, COc1ccc(COC(=O)NN=C2C[C@@H](O)[C@@H](O)[C@@H]3[C@@H]4C(=O)N(c5ccc(F)cc5F)C(=O)[C@@H]4CC[C@@H]23)cc1 0.0009, CC(C)[C@@H](OCc1ccccc1)[C@H](C)C=NO[C@H](C)c1cn([C@H](CO)Cc2ccccc2)nn1 -0.489, COC(=O)[C@H](C)NC(=O)CCC1CC(OC(=O)NCc2cccc3ccccc23)CC2(CCCC(COC(=O)NCCc3ccc(Cl)cc3)O2)O1 (stereo partly specified) 0.434, COc1ccc(-c2nc3c(c4c2C[C@H](C)OC4)CN(CCC(C)C)CC3)cc1 0.498, O=C(NN=C1C[C@@H](O)[C@@H](O)[C@@H]2[C@@H]3C(=O)N(c4cccc(Oc5ccccc5)c4)C(=O)[C@@H]3CC[C@H]12)OCc1ccccc1 -0.155, CCOC(=O)CCN1C(=O)[C@H]2[C@H]3[C@H](O)[C@H](O)CC(=NNC(=O)OCc4ccc(OC)cc4)[C@@H]3CC[C@H]2C1=O 0.0393, CCN1C(=O)[C@H]2[C@H]3[C@H](O)C=CC(=O)[C@@H]3CC[C@H]2C1=O -0.474, C=C(CCCC)C(=O)CC[C@@H](OC(C)=O)c1cccc(OCCO)c1 -0.462, O=C1C[C@]2(c3ccc([N+](=O)[O-])cc3)C(=O)N(CCN3CCOCC3)c3cc(CO)ccc3[C@H]2N1CC12CC3CC(CC(C3)C1)C2 0.319, [N-]=[N+]=NCc1ccccc1[C@@H]1OC(c2ccc(OCCCO)cc2)=N[C@]1(Cc1ccccc1)C(=O)N1CCOCC1 0.854, CC(C)N1CC=CC23O[C@@H]4C=CCCOC(=O)C4[C@H]2C(=O)N(CCCCCCO)[C@@H]3C1=O (stereo partly specified) 0.383, CCCNC(=O)[C@@H]1c2ccccc2C(=O)N(Cc2ccccc2Cl)[C@H]1c1ccc(CO)cc1 2.47, CCN1C(=O)[C@H]2[C@H]3[C@H](O)[C@H](O)CC(=NOCc4ccccc4)[C@H]3CC[C@H]2C1=O -0.255, C[C@H](c1ccccc1)N1C(=O)[C@H]2[C@H]3[C@H](O)[C@H](O)CC(=O)[C@@H]3CC[C@H]2C1=O -0.228, COC(=O)C1=C(C)[C@@H](O)[C@@H](C)[C@H](c2c(OC)c(OC)c(C)c(OC)c2OC)O1 -0.472, CC(=O)OC[C@H]1O[C@H](CC=NOC[C@@H](C)[C@H](OCc2ccccc2)C(C)C)C=C[C@@H]1OC(C)=O -0.0083
